One may read the viability as a read-out of living cells in per cent, often relative to untreated cells.

Drawing on PubChem BioAssay (NCATS), this text covers Potency and viability for 14 compounds.

Records with an inconclusive call do not appear. Values without a mark were called inactive. Active and inactive are the calls of the source. Calls follow the shape of the dose curve; as a rule, active = well fitted curve in the direction sought with a large enough effect; inconclusive = small, poorly fitted or top-dose-only effect, or another doubt; inactive = no such curve, though single readings can be large; an effect the other way counts as inactive or inconclusive.

Test [1] is described as follows: Quantitative High-Throughput drug screen in 47 multiple myeloma cell lines against the NCATS MIPE library collection: KMS12BM_JCRB cell viability assay (AID 1918971). Also: nearly all actives have a fitted effect of over 35% in size. Also: potency is read from the fitted curve at half-maximal effect. The method in brief: (§1)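 Viability readout: CellTiter-Glo luminescence following 5 min room-temperature incubation with reagent. Prior exposure: 48 h, 37C, humidified 5% CO2, 500 cells per well.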
A short description of test [2]: Quantitative High-Throughput drug screen in 47 multiple myeloma cell lines against the NCATS MIPE library collection: KMS20_JCRB cell viability assay (AID 1918973). Also: nearly all actives have a fitted effect of over 45% in size. Also: potency is read from the fitted curve at half-maximal effect. The method, boiled down:
(§2)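 CellTiter-Glo ATP luminescence gave viability after 48 h compound treatment at 37C of 500 multiple myeloma cells per well. Normalisation used DMSO-only wells as 100% and media-only wells as 0% viability; primary qHTS of approved and investigational drugs.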

Test [3] in a line: Quantitative High-Throughput drug screen in 47 multiple myeloma cell lines against the NCATS MIPE library collection: OCIMY1_PLB cell viability assay (AID 1918979). Also: nearly all actives have a fitted effect of over 35% in size. Also: potency is read from the fitted curve at half-maximal effect. The method, boiled down: (§3)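 MIPE 4.0 approved/investigational drugs; 500 cells/well; 48 h 37 °C humidified 5% CO2; CTG luminescence readout; DMSO = 100%, media = 0% viability.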
Test [4] can be described thus: Quantitative High-Throughput drug screen in 47 multiple myeloma cell lines against the NCATS MIPE library collection: MM1S_ATCC cell viability assay (AID 1918980). Also: nearly all actives have a fitted effect of over 45% in size. Also: potency is read from the fitted curve at half-maximal effect. The method, boiled down: as §3
Test [5] is described as follows: Quantitative High-Throughput drug screen in 47 multiple myeloma cell lines against the NCATS MIPE library collection: MM1R_ATCC cell viability assay (AID 1918981). Also: nearly all actives have a fitted effect of over 35% in size. Also: potency is read from the fitted curve at half-maximal effect. The method in brief:
as §3

Test [6] in a line: Quantitative High-Throughput drug screen in 47 multiple myeloma cell lines against the NCATS MIPE library collection: KMS28PE_JCRB cell viability assay (AID 1918983). Also: nearly all actives have a fitted effect of over 35% in size. Also: potency is read from the fitted curve at half-maximal effect. The method, boiled down:
as §3

A short description of test [7]: Quantitative High-Throughput drug screen in 47 multiple myeloma cell lines against the NCATS MIPE library collection: L363_DSMZ cell viability assay (AID 1918984). Also: nearly all actives have a fitted effect of over 40% in size. Also: potency is read from the fitted curve at half-maximal effect. The method in brief:
as §3

The nature of test [8]: Quantitative High-Throughput drug screen in 47 multiple myeloma cell lines against the NCATS MIPE library collection: KMS34_JCRB cell viability assay (AID 1918985). Also: nearly all actives have a fitted effect of over 40% in size. Also: potency is read from the fitted curve at half-maximal effect. The method, boiled down:
as §3

Test [9] is described as follows: Quantitative High-Throughput drug screen in 47 multiple myeloma cell lines against the NCATS MIPE library collection: SKMM1_PLB cell viability assay (AID 1919863). Also: nearly all actives have a fitted effect of over 35% in size. Also: potency is read from the fitted curve at half-maximal effect. Particulars: SKMM1 myeloma viability, CellTiter-Glo ATP, 48 h; viability: hits give low values. The method, boiled down:
as §3

Test [10] in a line: Quantitative High-Throughput drug screen in 47 multiple myeloma cell lines against the NCATS MIPE library collection: KMS26_JCRB cell viability assay (AID 1918975). Also: nearly all actives have a fitted effect of over 45% in size. Also: potency is read from the fitted curve at half-maximal effect. The method in brief: as §1
A short description of test [11]: Quantitative High-Throughput drug screen in 47 multiple myeloma cell lines against the NCATS MIPE library collection: MMM1_PLB cell viability assay (AID 1918976). The method in brief:
as §3

Test [12] in a line: Quantitative High-Throughput drug screen in 47 multiple myeloma cell lines against the NCATS MIPE library collection: MOLP8_DSMZ cell viability assay (AID 1918977). Also: nearly all actives have a fitted effect of over 45% in size. Also: potency is read from the fitted curve at half-maximal effect. The method, boiled down:
as §3

Test [13] in a line: Quantitative High-Throughput drug screen in 47 multiple myeloma cell lines against the NCATS MIPE library collection: OCIMY5_PLB cell viability assay (AID 1918988). Also: nearly all actives have a fitted effect of over 65% in size. Also: potency is read from the fitted curve at half-maximal effect. The method in brief:
as §3

A short description of test [14]: Quantitative High-Throughput drug screen in 47 multiple myeloma cell lines against the NCATS MIPE library collection: OPM1_PLB cell viability assay (AID 1918989). Also: nearly all actives have a fitted effect of over 40% in size. Also: potency is read from the fitted curve at half-maximal effect. The method, boiled down: as §3
Test [15] can be described thus: Quantitative High-Throughput drug screen in 47 multiple myeloma cell lines against the NCATS MIPE library collection: U266_ATCC cell viability assay (AID 1919864). The method in brief:
as §3

Test [16] is described as follows: Quantitative High-Throughput drug screen in 47 multiple myeloma cell lines against the NCATS MIPE library collection: NCIH929_DSMZ cell viability assay (AID 1918978). Also: nearly all actives have a fitted effect of over 35% in size. Also: potency is read from the fitted curve at half-maximal effect. The method in brief:
as §3

The nature of test [17]: Quantitative High-Throughput drug screen in 47 multiple myeloma cell lines against the NCATS MIPE library collection: LP1_DSMZ cell viability assay (AID 1918982). Also: nearly all actives have a fitted effect of over 35% in size. Also: potency is read from the fitted curve at half-maximal effect. The method in brief: as §3
Test [18] can be described thus: Quantitative High-Throughput drug screen in 47 multiple myeloma cell lines against the NCATS MIPE library collection: OCIMY7_PLB cell viability assay (AID 1918987). Also: potency is read from the fitted curve at half-maximal effect; nearly all actives have a fitted effect of over 65% in size. As to conditions: OCI-MY7 myeloma viability, CellTiter-Glo ATP, 48 h; viability (% of DMSO): at 45.8 µM (top of the series). The method, boiled down: as §3
For orientation: ATP-based viability assays read luminescence as a measure of living cells.

The nature of test [19]: Quantitative High-Throughput drug screen in 47 multiple myeloma cell lines against the NCATS MIPE library collection: KMS12PE_JCRB cell viability assay (AID 1918972). Also: nearly all actives have a fitted effect of over 30% in size. Also: potency is read from the fitted curve at half-maximal effect. The method, boiled down:
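Approved and investigational drugs from MIPE 4.0 were added by pin tool to 500 cells per well. After 48 hours at 37C, ATP-based CellTiter-Glo luminescence indicated remaining viability.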

Test [20] in a line: Quantitative High-Throughput drug screen in 47 multiple myeloma cell lines against the NCATS MIPE library collection: KMS21BM_JCRB cell viability assay (AID 1918974). As to conditions: ATP luminescence, 48 h; viability: at 45.8 µM (top of the series) unless noted. The method in brief:
as §2

With `N#Cc1ccc(NC(=O)Nc2ccccc2Br)c2n[nH]nc12`, the Potency entry in test [1], in test [2], in test [3], in test [5], in test [6] and in test [8] was “inactive” in each case. For the same compound, the Potency in test [4] is 26.4 µM (active); in test [7], 13.2 µM (active). Further, in test [9], the viability is 115%.

For the compound `CCc1ccc(OCc2ccccc2C(=O)Nc2ccc3nc(C)cc(N)c3c2)cc1`, the Potency in test [1] was 7.43 µM (active); in [2], 0.59 µM (active); in test [10], 6.62 µM (active); in test [11], 6.62 µM (active); in test [12], 7.43 µM (active); in test [3], 8.33 µM (active). The Potency is 4.69 µM (active) in test [4]; 3.32 µM (active) in test [5]; 8.33 µM (active) in test [6]; 1.18 µM (active) in test [7]; 7.43 µM (active) in [8]; 7.43 µM (active) in [13]. Also, the Potency in test [14] is 1.32 µM (active); in test [9], 6.62 µM (active); in test [15], 5.9 µM (active).

In the case of `CC(=Cc1ccccc1)C=C1SC(=S)N(CC(=O)O)C1=O`, the Potency entry in test [1], in test [2], in [10], in test [16], in test [3] and in [4] was “inactive” throughout. In addition, the Potency entry in test [5], in test [17], in test [6], in test [8] and in [14] was “inactive” in each case. Besides, in [9], the viability is 123%.

On to `COCCOC(=O)C1=C(C)NC2=C(C(=O)CC(c3ccccc3OC)C2)C1c1cccc(O)c1` (centres undefined), for which the Potency is 10.5 µM (active) in test [1]; 4.18 µM (active) in test [2]; 8.33 µM (active) in [10]; 16.6 µM (active) in test [4]; 5.9 µM (active) in test [6]; 0.001 µM (active) in test [7]. The Potency in [18] was 2.64 µM (active); in test [13] it was 8.33 µM (active); in test [14], 6.62 µM (active); in test [9], 10.5 µM (active); in [15], 13.2 µM (active). In addition, the Potency result in test [3] is “inactive”.

As for `COC(=O)N[C@H](C(=O)N1CCC[C@@H]1c1ncc(-c2ccc(-c3ccc(-c4cnc([C@@H]5CCCN5C(=O)[C@@H](NC(=O)OC)C(C)C)[nH]4)cc3)cc2)[nH]1)C(C)C`, the Potency is 20.9 µM (active) in test [1]; 16.6 µM (active) in test [19]; 26.4 µM (active) in test [16]; 26.4 µM (active) in test [5]; 18.7 µM (active) in test [17]; 29.6 µM (active) in [7]. Besides, the Potency in [18] was 18.7 µM (active).

With `COc1cc2nc(-c3ccc(N4CCN(C)CC4)cc3)nc(NCCN3CCOCC3)c2cc1OC`, the Potency in [1] is 0.166 µM (active); in [2], 0.105 µM (active); in test [10], 0.0372 µM (active); in test [11] it was 0.0743 µM (active); in test [16], 0.296 µM (active); in test [3], 0.148 µM (active). For the same compound, the Potency in test [4] is 0.0187 µM (active); in test [5], 0.0118 µM (active); in test [6] it was 0.0662 µM (active); in test [7] it was 0.132 µM (active); in test [8] it was 0.0209 µM (active); in [13] it was 0.0187 µM (active). The values for the Potency in test [14], in test [9] and in test [15] were 0.166 µM (active), 0.132 µM (active) and 0.0209 µM (active), respectively.

Turning to `COCCCCC(=NOCCN)c1ccc(C(F)(F)F)cc1`, the Potency in test [1] is 20.9 µM (active); in [4] it was 16.6 µM (active); in [8] it was 3.72 µM (active); in test [13], 23.5 µM (active); in [14], 23.5 µM (active); in test [15], 16.6 µM (active). The Potency entry in test [19], in test [3] and in test [7] was “inactive” each time.

Consider `CCCCCCCCCCCC1=C(O)C(=O)C=C(O)C1=O`, for which the Potency in test [1] was 23.5 µM (active); in test [19], 1.18 µM (active); in test [7], 0.469 µM (active); in [13] it was 29.6 µM (active); in test [14] it was 3.72 µM (active). Moreover, in test [3], the Potency result was “inactive”.

As for `O=c1cc(-c2cccc3c2Sc2ccccc2S3)oc(N2CCOCC2)c1`, the Potency in test [1] was 23.5 µM (active); in test [2], 13.2 µM (active); in test [16] it was 18.7 µM (active); in test [4] it was 18.7 µM (active); in test [5], 23.5 µM (active); in [13] it was 20.9 µM (active). For the same compound, the Potency is 26.4 µM (active) in [14] and 18.7 µM (active) in test [9]. Further, the Potency result in test [3] is “inactive”.

`COc1ccc(Cc2nccc3cc(OC)c(OC)cc23)cc1OC`: the Potency in [1] is 16.6 µM (active); in test [11], 23.5 µM (active); in test [3], 18.7 µM (active); in test [4], 23.5 µM (active); in test [5], 23.5 µM (active); in test [6], 8.33 µM (active). Further, the results for the Potency in [8], in [13] and in [14] were 3.72 µM (active), 16.6 µM (active) and 11.8 µM (active), respectively. The Potency entry in [20] and in test [16] was “inactive” throughout.

Consider `CC(=O)Nc1ccc([C@H](C)C(=O)Nc2ncc(C(C)C)s2)cc1`, for which the Potency in test [1] was 2.35 µM (active); in [2], 3.32 µM (active); in test [10] it was 1.32 µM (active); in test [11] it was 6.62 µM (active); in [12], 3.32 µM (active); in test [16] it was 0.264 µM (active). The Potency in [3] is 5.9 µM (active); in test [4], 0.418 µM (active); in [5], 0.743 µM (active); in test [6], 7.43 µM (active); in test [8] it was 3.72 µM (active); in test [13] it was 0.743 µM (active). For the same compound, the Potency is 5.26 µM (active) in [14], 8.33 µM (active) in test [9] and 4.69 µM (active) in [15].

For `O=C(CCCCCCC(=O)Nc1ccccc1)NO`, the Potency was 2.35 µM (active) in test [1]; 1.66 µM (active) in [19]; 2.64 µM (active) in [16]; 5.9 µM (active) in test [3]; 2.96 µM (active) in test [4]; 2.09 µM (active) in test [5]. Further, the Potency in [6] is 3.72 µM (active); in [7], 1.87 µM (active); in [8] it was 1.87 µM (active); in test [13] it was 2.64 µM (active); in test [14], 1.32 µM (active); in [9], 3.72 µM (active). Further, the Potency in [15] was 5.9 µM (active).

For the compound `CON=C(C(=O)N[C@@H]1C(=O)N2C(C(=O)OCOC(=O)C(C)(C)C)=C(C=Cc3scnc3C)CS[C@H]12)c1csc(N)n1`, the Potency entry in [1], in test [2], in [13] and in test [14] was “inactive” throughout. Moreover, the Potency is 20.9 µM (active) in test [16] and 18.7 µM (active) in test [5].

As for `COc1ccc(-c2coc3cc(O)cc(O)c3c2=O)cc1`, the Potency result in [1], in test [2], in test [12], in [16], in [3] and in [5] was “inactive” in each case. For the same compound, the Potency entry in test [17], in test [6], in [8] and in [14] was “inactive” in each case.
